GLS inh = qHTS for Inhibitors of Glutaminase (GLS); Potency, µM (highest dose often 45.5 µM), hits mostly inhibitors; AID 624170, 2012; GLS enzymatic activity, qHTS titration; Glutaminase kidney isoform, mitochondrial (Homo sapiens), O94925; actives 0.21% (n = 410,000)
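Enzyme dispensed in phosphate buffer (45 mM, pH 8.2, 0.02% Tween-20), compounds pinned in, then 1 mM L-glutamine solution and the glutamate oxidase–HRP–Amplex Red mix added; fluorescence read immediately and again after 30 min at room temperature.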
HP1b binding inh = HTS for Inhibitors of HP1-beta Chromodomain Interactions with Methylated Histone Tails | Chromobox protein homolog 1 (Homo sapiens), P83916 | AlphaScreen HP1-beta / biotin-H3K9me3 peptide binding | Potency, µM (top dose mostly 114 µM), actives largely listed as inhibitors | actives 0.56% (n = 390,000) | AID 540317, 2011; further: nearly all actives have a fitted effect of over 70% in size
Target sequence (P83916 whole entry, looked up): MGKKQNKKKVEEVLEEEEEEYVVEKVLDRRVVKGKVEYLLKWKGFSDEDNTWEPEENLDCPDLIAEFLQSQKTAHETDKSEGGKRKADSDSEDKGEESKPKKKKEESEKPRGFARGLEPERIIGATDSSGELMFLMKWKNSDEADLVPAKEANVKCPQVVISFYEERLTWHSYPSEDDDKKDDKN
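Compound inhibition of the preformed complex between 50 nM HP1-beta and 50 nM biotinylated H3K9me3 peptide was read by AlphaScreen. Buffer was PBS pH 7.4 with 0.01% Tween-20. Incubations ran 30 min at room temperature, with 10 ug/mL donor/acceptor beads.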
G9a block = qHTS Assay for Inhibitors of Histone Lysine Methyltransferase G9a | Histone-lysine N-methyltransferase EHMT2 (Homo sapiens), Q96KQ7 | G9a H3K9 monomethylation, AlphaScreen, 2 h | Potency, µM (titrated, usually from 102 µM), usual class: inhibitors | actives 8.8% (n = 350,000); further: nearly all actives have a fitted effect of over 75% in size
Target sequence (Q96KQ7 913-1193 limits assumed): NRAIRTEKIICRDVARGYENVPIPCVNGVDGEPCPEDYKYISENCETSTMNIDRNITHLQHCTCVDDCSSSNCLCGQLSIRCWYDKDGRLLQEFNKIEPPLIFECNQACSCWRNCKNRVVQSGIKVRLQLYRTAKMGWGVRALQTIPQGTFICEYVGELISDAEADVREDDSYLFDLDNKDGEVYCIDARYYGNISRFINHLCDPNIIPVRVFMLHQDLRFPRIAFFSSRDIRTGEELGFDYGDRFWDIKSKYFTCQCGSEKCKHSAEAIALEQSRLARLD
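Readings reflect AlphaScreen signal from monomethyl-H3K9 antibody detection. HMT at 20 nM; substrate b-H3K9 500 nM; cofactor SAM 20 uM; 2 h RT reaction; compounds tested as titrations in qHTS with 15 min preincubation.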
JMJD2A Tudor = qHTS Assay for Inhibitors of JMJD2A-Tudor Domain | AID 504339, 2011 | Potency, µM (series often up to 114 µM), usual class: inhibitors | actives 4.4% (n = 390,000) | AlphaScreen JMJD2A-Tudor / H3K4me3 peptide binding; further: nearly all actives have a fitted effect of over 50% in size
BAZ2B inh = qHTS Assay for Inhibitors of BAZ2B | Potency, µM (series often up to 114 µM), usual class: inhibitors | actives 4.4% (n = 360,000) | AlphaScreen BAZ2B-H3K14Ac peptide displacement | AID 504333, 2011; further: nearly all actives have a fitted effect of over 60% in size
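Multi-concentration screen (max 110 uM) measuring displacement of acetylated histone H3 peptide from BAZ2B by AlphaScreen, using 50 nM protein, 50 nM peptide and 10 ug/mL streptavidin donor plus Ni-chelate acceptor beads.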
Large screens that a line does not name were inactive. Only some compounds are listed: those with a hit (about 10% of all), similar ones and a draw of the others. The call rests on the fitted dose curve; in most records, active means well fitted curve in the direction sought with a large enough effect; inconclusive means small, poorly fitted or top-dose-only effect, or another doubt; inactive means no such curve, though single readings can be large; an effect the other way counts as inactive or inconclusive.

Cc1ccc(-c2nc(CS(=O)CC(=O)NC3CCCCC3)c(C)o2)cc1 (stereo not given)	G9a block inconclusive
CCc1nnc(SCC(=O)Nc2ccc(Cl)cc2F)c2cc3occc3n12	none
O=C1NC[C@H](CCCCN2C[C@H](Cc3ccccc3)N(CCC3CCCCC3)C(=O)C2=O)N(Cc2ccccc2)C1=O	none (no result: HP1b binding inh, G9a block, JMJD2A Tudor, BAZ2B inh)
Cc1cccc(NS(=O)(=O)c2ccc3[nH]c(=O)ccc3c2)c1C	none
C[C@@H](CO)NC(=O)c1nc[nH]c1C(=O)N[C@H](C)c1ccccc1	none (no result: HP1b binding inh, G9a block, JMJD2A Tudor, BAZ2B inh)
O=C(Nc1ccc2oc(-c3cccnc3)nc2c1)c1ccc(-c2ccc(OC(F)(F)F)cc2)o1	G9a block inconclusive
Cc1cccc(CS(=O)(=O)c2ncc(Cl)c(C(=O)Nc3c(C)cccc3C)n2)c1	G9a block 35µM
O=C1c2ccccc2C(=O)N1c1cccc(O)c1	none (no result: GLS inh, G9a block, BAZ2B inh)
O=C(O)C(Cc1ccccc1)N1C(=O)/C(=C/C=C/c2ccco2)SC1=S (stereo not given)	HP1b binding inh 10µM, JMJD2A Tudor 10µM, BAZ2B inh 8.91µM (no result: G9a block)
O=C(CCCN1C(=O)/C(=C/c2ccccc2Cl)SC1=S)Nc1cccnc1	JMJD2A Tudor 22.4µM, BAZ2B inh inconclusive
CCn1c(CCc2nc3ccccc3[nH]2)n[nH]c1=S	G9a block inconclusive, JMJD2A Tudor 3.98µM
Cc1c(NC(=O)CN2CCN(c3ccc(O)cc3)CC2)c(=O)n(-c2ccccc2)n1C	HP1b binding inh inconclusive, G9a block 6.3µM, JMJD2A Tudor 28µM (no result: BAZ2B inh)
CN(C(=O)Cn1cc([N+](=O)[O-])ccc1=O)C1CCCCC1	none
Cc1ccc(-n2c(C)cc(C(=O)OCC(=O)N(C)C3CCS(=O)(=O)C3)c2C)cc1 (stereo not given)	G9a block 50µM, BAZ2B inh inconclusive
Fc1ccc(Nc2ncncc2-c2ccccc2C(F)(F)F)cc1	none (no result: GLS inh, HP1b binding inh, JMJD2A Tudor, BAZ2B inh)
CN(C)C(=O)c1ccc(NC(=O)COC(=O)C2CCN(S(=O)(=O)c3ccc4c(c3)OCCO4)CC2)cc1	G9a block 40µM
CCN(CC)C(=O)COC(=O)C1CCN(S(=O)(=O)c2ccc3c(c2)OCCO3)CC1	none
COc1ccc(S(=O)(=O)N(C(=O)C(C)C)c2ccc3oc(=O)sc3c2)cc1	G9a block 7.9µM, BAZ2B inh inconclusive
CCN1CC2=C(OC(N)=C(C#N)C2c2cccs2)/C(=C/c2cccs2)C1 (stereo not given)	G9a block inconclusive, JMJD2A Tudor inconclusive, BAZ2B inh 31.6µM
Cc1ccc(OCC(=O)N(Cc2ccc(N(C)C)cc2)C2CCS(=O)(=O)C2)cc1C (stereo not given)	HP1b binding inh inconclusive, JMJD2A Tudor inconclusive, BAZ2B inh 45µM (no result: G9a block)
CC1(C)SC(=S)N(/N=C/c2cccnc2)C1N(O)C(=O)Nc1ccccc1 (stereo not given)	none
COc1ccc(/C=N/n2c(-c3ccc(C)cc3)n[nH]c2=S)cc1OC	G9a block 0.4µM, JMJD2A Tudor 7.9µM
COc1ccc(-c2nc(CSc3nnc(C)n4c3cc3sccc34)c(C)o2)cc1	none
Cc1ccc(OC(=O)C2CSC3(C)CCC(=O)N23)c(Br)c1 (stereo not given)	none
COc1ccc(C(=O)N(Cc2ccc(C(C)C)cc2)C2CCS(=O)(=O)C2)cc1 (stereo not given)	none
CCc1cccc(NC(=O)CCn2c(=O)c3cccn3c3cccnc32)c1	none
CCCNC(=O)N1CCC(C(=O)c2cccc(F)c2)CC1	none
Cc1nn(CCC(=O)NCc2ccc(N(C)C)cc2)c(=O)c2nn(-c3ccccc3)c(C)c12	G9a block 45µM
Cc1ccc(-n2c(N)c(C(=O)Nc3ccccc3F)sc2=S)cc1C	HP1b binding inh inconclusive, G9a block 22µM, JMJD2A Tudor inconclusive, BAZ2B inh inconclusive
Fc1cccc(Cc2c(-c3ccccc3)nc3ccc(Br)cn23)c1	none (no result: HP1b binding inh, G9a block, JMJD2A Tudor, BAZ2B inh)
O=C1CCCC2=C1C1(CCCCC1)N=C(Nc1nc3ccccc3o1)N2	JMJD2A Tudor inconclusive
O=C(NCc1ccccc1)Nc1cccn(Cc2ccccc2)c1=O	none
COc1ccc(NC(=O)c2cn3c4c(ccc(Cl)c4c2=O)OC(C)C3)cc1OC (stereo not given)	none
Cc1ccc(OCCn2c(C3CC(=O)N(Cc4ccc(F)cc4)C3)nc3ccccc32)c(C)c1 (stereo not given)	BAZ2B inh inconclusive
CC(C)(C)OC(=O)N1CCN(c2nc(-c3cccs3)nc3ccccc23)CC1	none (no result: GLS inh, G9a block, BAZ2B inh)
O=C(O)c1ccc(NC2=C(Cl)C(=O)c3ccccc3C2=O)cc1	G9a block inconclusive, JMJD2A Tudor inconclusive, BAZ2B inh 50µM
CCc1ccc(NCc2cc3cc4c(cc3n(CC(=O)Nc3ccccc3Cl)c2=O)OCO4)cc1	GLS inh inconclusive, G9a block inconclusive, BAZ2B inh inconclusive
O=C(CCC(=O)Nc1ccccc1)N/N=C/c1ccncc1	none
CCc1ccc(NC(=O)Cn2ncc3c(C)n(Cc4cccc(Cl)c4)c(C)c3c2=O)cc1	BAZ2B inh 79µM
CCOc1ccccc1N1CCN(C(=O)c2cc3c(C)cc(C)cc3[nH]2)CC1	G9a block inconclusive, JMJD2A Tudor inconclusive
Cc1ccc(CNC(=O)CSc2ncc(S(=O)(=O)c3ccc(C)c(Cl)c3)c(=O)[nH]2)cc1	none
COc1ccc2cc(-c3nnc(Nc4ccccc4)s3)c(=O)oc2c1	none
O=C1N=C(c2ccccc2)S/C1=C\c1cccs1	G9a block 1.4µM, JMJD2A Tudor 22µM, BAZ2B inh inconclusive
CC(C)CC(=O)NC(=S)Nc1cc(C(F)(F)F)ccc1N1CCOCC1	G9a block 79µM
Cc1ccc(S(=O)(=O)NNC(=O)c2sc(NS(=O)(=O)c3ccccc3)nc2C)cc1	GLS inh inconclusive
COc1ccc(C(CNC(=O)c2ccc(-c3ccccc3Cl)o2)N2CCOCC2)cc1 (stereo not given)	G9a block 44.7µM, BAZ2B inh inconclusive
CCOc1ccc(NC(=O)CN(C)C(=O)c2cc([N+](=O)[O-])ccc2N2CCCCC2)cc1OCC	G9a block 2.2µM
COc1ccc(C(=O)/C(=C\c2ccco2)N2C=CC=CC2=C(C#N)C#N)cc1	none
CCOC(=O)CSc1nc2c(c(=O)[nH]c(=O)n2C)n1C/C=C(/C)Cl	G9a block 14.1µM
Clc1ccccc1-c1cc2nc(NCc3ccco3)ccn2n1	none (no result: HP1b binding inh, G9a block, JMJD2A Tudor, BAZ2B inh)
